Assay results published in PubChem BioAssay (NCI).
Compounds without any hit were thinned out: in the full panel of roughly 83,000, 20% have a hit.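 Testing used 96-well plates and a 48-hour single-concentration exposure. Example: -40 means 40% of the starting cells died.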 The source made the active and inactive calls. The calls were made as follows: active = growth percent below 10; inactive = the rest.

Legend:
Assay in all cases: NCI-60 one-dose screen, 48 h (100 = growth as untreated, 0 = no growth, -100 = all killed)
Details in all cases: 10 µM unless noted
NCI-H23 lung = tested on: NCI-H23 lung
NCI-H226 lung = tested on: NCI-H226 lung
NCI-H322M lung = tested on: NCI-H322M lung
HOP-62 NSCLC = tested on: HOP-62 NSCLC
NCI-H460 lung = tested on: NCI-H460 lung
HOP-92 NSCLC = tested on: HOP-92 NSCLC
NCI-H522 lung = tested on: NCI-H522 lung
A549/ATCC NSCLC = tested on: A549/ATCC NSCLC
786-0 renal = tested on: 786-0 renal
COLO 205 colon = tested on: COLO 205 colon
DU-145 prostate = tested on: DU-145 prostate
K-562 leukemia = tested on: K-562 leukemia
MALME-3M melanoma = tested on: MALME-3M melanoma
MDA-MB-231 breast = tested on: MDA-MB-231 breast
RXF 393 renal = tested on: RXF 393 renal
SF-268 CNS = tested on: SF-268 CNS
SF-295 CNS = tested on: SF-295 CNS
SF-539 CNS = tested on: SF-539 CNS
UACC-257 melanoma = tested on: UACC-257 melanoma
M14 melanoma = tested on: M14 melanoma

Measured: growth

COc1ccc(-c2nc3ccc(-c4nnc(SCc5ccccc5)o4)cc3[nH]2)cc1OC
inactive: NCI-H23 lung 38.8% | NCI-H322M lung 46.7% | NCI-H522 lung 51.9% | COLO 205 colon 74.2% | DU-145 prostate 17.2% | K-562 leukemia 56.8% | MALME-3M melanoma 15.9% | SF-268 CNS 35.2% | SF-295 CNS 55.4% | UACC-257 melanoma 78.4% | M14 melanoma 40.7%
active: NCI-H226 lung -26.7% | HOP-62 NSCLC -29.8% | NCI-H460 lung -6.16% | HOP-92 NSCLC -3.75% | A549/ATCC NSCLC 9.7% | 786-0 renal -33.5% | MDA-MB-231 breast -34.4% | RXF 393 renal -34.1% | SF-539 CNS -44.5%

O=C(N/N=C/c1c[nH]c2ccccc12)Nc1ccccc1Cl
active: NCI-H23 lung 1.51% | NCI-H460 lung 1.98% | HOP-92 NSCLC 3.23% | NCI-H522 lung -41.8% | 786-0 renal -41.4% | COLO 205 colon -39.7% | DU-145 prostate 6.12% | RXF 393 renal -36.1% | SF-268 CNS 7.97% | SF-295 CNS -37.1% | SF-539 CNS -10.7%
inactive: NCI-H226 lung 19.8% | NCI-H322M lung 41.7% | HOP-62 NSCLC 18.4% | A549/ATCC NSCLC 15.2% | K-562 leukemia 12.2% | MALME-3M melanoma 33.3% | MDA-MB-231 breast 16.5% | UACC-257 melanoma 43.8% | M14 melanoma 10.9%

CCCCCCCCc1ccc(C(=O)Nc2cccc(O)c2)cc1
inactive: NCI-H23 lung 78.9% | NCI-H226 lung 67.8% | NCI-H322M lung 95.9% | HOP-62 NSCLC 101% | NCI-H460 lung 90.5% | NCI-H522 lung 23% | A549/ATCC NSCLC 90.3% | 786-0 renal 73.5% | COLO 205 colon 121% | DU-145 prostate 80.1% | K-562 leukemia 22.6% | MALME-3M melanoma 77.1% | MDA-MB-231 breast 78.9% | RXF 393 renal 86.6% | SF-268 CNS 93.1% | SF-295 CNS 75% | SF-539 CNS 79.7% | UACC-257 melanoma 79.3% | M14 melanoma 76.4%
active: HOP-92 NSCLC -4.35%

S=C(NCCc1ccccc1)Nc1ccc(OCc2nc3ccc(Cl)cc3[nH]2)cc1
inactive: NCI-H23 lung 28.6% | NCI-H226 lung 67.1% | NCI-H322M lung 57.5% | HOP-62 NSCLC 49.7% | NCI-H460 lung 10.8% | HOP-92 NSCLC 14.4% | A549/ATCC NSCLC 51.2% | 786-0 renal 29% | COLO 205 colon 43.6% | DU-145 prostate 37.3% | K-562 leukemia 10.1% | MALME-3M melanoma 56.5% | SF-268 CNS 52.8% | SF-295 CNS 60.4% | SF-539 CNS 17.8% | UACC-257 melanoma 74.1% | M14 melanoma 46.7%
active: NCI-H522 lung -26.8% | MDA-MB-231 breast 9.6% | RXF 393 renal -12.6%

COc1cc(CNC(=O)C[C@H](C)CCC=C(C)C)ccc1OCc1cn(-c2ccccc2F)nn1
inactive: NCI-H23 lung 68.3% | NCI-H226 lung 73.3% | NCI-H322M lung 92.7% | HOP-62 NSCLC 46.7% | NCI-H460 lung 89% | NCI-H522 lung 57.1% | A549/ATCC NSCLC 80.6% | 786-0 renal 43.6% | COLO 205 colon 112% | DU-145 prostate 102% | K-562 leukemia 81.6% | MALME-3M melanoma 78.3% | MDA-MB-231 breast 66.8% | RXF 393 renal 38.4% | SF-268 CNS 58.9% | SF-295 CNS 45.2% | SF-539 CNS 44.6% | UACC-257 melanoma 94% | M14 melanoma 94.8%
active: HOP-92 NSCLC 4.63%

C=CCSc1nnc(-c2ccc(-c3nc4ccccc4[nH]3)cc2)o1
inactive: NCI-H23 lung 89.9% | NCI-H226 lung 95.5% | NCI-H322M lung 97.7% | HOP-62 NSCLC 84.2% | NCI-H460 lung 87.1% | HOP-92 NSCLC 79.1% | NCI-H522 lung 70.4% | A549/ATCC NSCLC 73.5% | 786-0 renal 77.6% | COLO 205 colon 82.6% | DU-145 prostate 77.1% | K-562 leukemia 46% | MALME-3M melanoma 77.4% | MDA-MB-231 breast 92.2% | RXF 393 renal 71.3% | SF-268 CNS 87.4% | SF-295 CNS 76.2% | SF-539 CNS 82.2% | UACC-257 melanoma 88.2% | M14 melanoma 73.5%

COc1ccc(N=Nc2c(N)nn3c(-c4cc5cc(Br)ccc5oc4=O)ccnc23)cc1
inactive: NCI-H322M lung 30.1% | A549/ATCC NSCLC 39.3% | COLO 205 colon 35.8% | DU-145 prostate 37.3% | K-562 leukemia 48.4% | MALME-3M melanoma 46.4% | SF-268 CNS 23.2% | SF-539 CNS 15.6% | UACC-257 melanoma 78.1% | M14 melanoma 52.5%
active: NCI-H23 lung -4.72% | NCI-H226 lung -42.1% | HOP-62 NSCLC 2.1% | NCI-H460 lung 3.1% | HOP-92 NSCLC -3.29% | NCI-H522 lung 0.558% | 786-0 renal 5.11% | MDA-MB-231 breast -27.3% | RXF 393 renal -41.8% | SF-295 CNS -33.6%
